Source: PubChem (National Center for Advancing Translational Sciences (NCATS))
IL1B secr inh: inhibitors of inflammasome signaling (IL-1 beta secretion) | 4.7% of 360,000 active | AID 743279 | THP-1 LPS/ATP IL-1B secretion, AlphaLISA, 16 h; hits give low values | activity change, % at 57.5 µM; in the data active = activity change below about -50%; inconclusive = mostly about -30% to -49%
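Secreted IL-1B measured by AlphaLISA bead assay after 16 h compound exposure of THP-1 cells; compounds (final up to 57.5 uM) added 1 h before LPS (250 ng/mL) and ATP (1.25 mM) stimulation; lower signal means less secretion.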
DT40 TDP1 no CPT: qHTS for Inhibitors of human tyrosyl-DNA phosphodiesterase 1 (TDP1): qHTS in cells in absence of CPT; DT40 Tdp1-/- hTDP1 cells, no CPT, ATP luminescence, 48 h; Potency, µM (top dose mostly 46.2 µM), inactives show at the highest dose activity change, negative = growth inhibition, hits mostly inhibitors; 15% of 420,000 active; also: potency is read from the fitted curve at half-maximal effect; nearly all actives have a fitted effect of over 55% in size
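Chicken DT40 Tdp1-/- cells stably complemented with human TDP1 were seeded at 400 cells/well with DMSO in place of 20 nM camptothecin. After compound pinning, cells grew at least 48 hr at 37 °C; viability read by CellTiter-Glo luminescence.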
HT1080 IDH1KD tx: kills HT-1080 cells with IDH1 knockdown; HT-1080 IDH1 knockdown viability, ATP luminescence, 48 h; Potency, µM (series often up to 46.1 µM), for inactives: at the highest dose activity, negative = toxicity, usual class: cytotoxic; 2% of 360,000 active; AID 686971;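 also: potency is read from the fitted curve at half-maximal effect; 0% = DMSO wells and -100% = cell-free medium wells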
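IDH1KD HT-1080 cells, 750/well, RPMI + 5% FBS; compound pinned after 2 h settling; 48 h, 37 °C; CellTiter-Glo luminescence; % activity normalised to DMSO and no-cell wells; curves fitted, classed by r2 and efficacy.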
TDP1 cell CPT: growth inhibition of DT40 Tdp1-/-;hTDP1 cells with camptothecin (screen for TDP1 inhibitors); chicken DT40 Tdp1-/-;hTDP1 cells + 20 nM CPT, ATP luminescence, 48 h; 12% of 420,000 active; Potency, µM (highest dose often 46.2 µM), for the others: at the top dose activity change, negative = growth inhibition, most hits filed as inhibitors; also: potency is read from the fitted curve at half-maximal effect; nearly all actives have a fitted effect of over 55% in size
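Cell growth measured by CellTiter-Glo luminescence after a minimum 48 h, 37 C compound exposure with 20 nM CPT in Tdp1-knockout DT40 cells stably expressing hTDP1, seeded 400/well; qHTS titration format.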
HT1080-NT tox: kills 2HG-producing HT-1080-NT fibrosarcoma cells. HT-1080-NT fibrosarcoma viability, CellTiter-Glo ATP luminescence, 48 h. Potency, µM (doses to about 46.1 µM), for the others: at the top dose activity, negative = less viability, actives largely listed as cytotoxic. 1.6% of 360,000 active. AID 686970;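 also: NT is the 2HG producing partner of a matched IDH1 knockdown line; potency is read from the fitted curve at half-maximal effect; 0% = DMSO-treated cells and -100% = media-only wells without cells; nearly all actives have a fitted effect of over 55% in size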
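Viability by CellTiter-Glo luminescence after 48 h compound exposure at 37C of HT-1080-NT cells (750/well, RPMI, 5% FBS). % activity scaled between DMSO wells and medium-only wells, then curve-fitted and categorized by curve class.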
Starred values were filed as active, the others as inactive; ? = inconclusive; . = no result shown; [ ] = another dose, or the depositor's remark. Only some compounds are listed: those with a hit (about 19% of all), similar ones and a draw of the others. Unless noted, calls follow the shape of the dose curve; as a rule, active = well fitted curve in the direction sought with a large enough effect; inconclusive = small, poorly fitted or top-dose-only effect, or another doubt; inactive = no such curve, though single readings can be large; an effect the other way counts as inactive or inconclusive. Unless noted, % is scaled to controls: 0 for no effect and ±100 for the full control effect.

SMILES	IL1B secr inh	DT40 TDP1 no CPT	HT1080 IDH1KD tx	TDP1 cell CPT	HT1080-NT tox
CC1=NOC(=O)/C1=C/c1ccc(O)c(Cl)c1	-12	9.2µM*	3%	?	20%
COc1ccccc1CNC(=O)c1c(-c2ccccc2)nn(-c2ccccc2)c1C	?	15µM*	5%	?	-6%
O=C(CN1CCCCC1)Nc1ccc(S(=O)(=O)c2ccc(NC(=O)CN3CCCCC3)cc2)cc1	11	13µM*	0%	16µM*	-1%
CCN(CC)P(=O)(Nc1ccc(C)cc1Br)c1ccc(N(C)C)cc1NC(=O)c1ccco1 (stereo unspecified)	-66*	16µM*	-9%	?	-10%
O=C(NCCn1cc(SCc2ccccc2)c2ccccc21)c1ccccc1F	-27	?	-19%	21µM*	-24%
Cc1cc(C(=O)NC2CC2)c2ccccc2n1	0	5%	15%	10%	1%
O=C(CCS(=O)(=O)c1ccc(Br)cc1)Nc1ccc(Cl)c(C(F)(F)F)c1	.	21µM*	.	?	.
O=C(C1CCN(S(=O)(=O)c2cccc3cccnc23)CC1)N1CCn2c1nc1ccccc12	-9	?	-3%	?	0%
O=C(Nc1nc(-c2cccs2)cs1)c1cccc(S(=O)(=O)N2CCCCC2)c1	0	26µM*	-21%	?	-3%
CC[C@H](C)[C@H]1CNC(=S)N1CC1CCN(CC2CCC(C)CC2)CC1 (stereo partly specified)	-3	-17%	-3%	-29%	0%
CCOc1ccc(NC(=O)c2cc(C)nc3c2c(C)nn3-c2ccc(C)cc2)cc1	.	-26%	.	?	.
CCC(=O)Nc1ccccc1-c1nc2ccccc2n(Cc2cccc(Br)c2)c1=O	.	-4%	.	7%	.
CC(=O)c1ccc(S(=O)(=O)Nc2cccc(-c3ccc(N4CCCCCC4)nn3)c2)cc1	.	-22%	.	-19%	.
CN(CCc1ccccc1)C(c1cc2ccccc2o1)c1nnnn1C(C)(C)C (stereo unspecified)	2	?	?	?	-25%
CCOc1ccc(-c2cc(C(=O)NCCCn3ccnc3)c3cc(Br)ccc3n2)cc1	-99*	10µM*	?	12µM*	?
CCc1ccc(NC(=O)C2CCCN(S(=O)(=O)c3ccc4c(c3)CC(C)N4C(C)=O)C2)cc1 (stereo unspecified)	-5	26µM*	-1%	16µM*	7%
O=C(CSc1cccc[n+]1[O-])Nc1ccccc1Oc1ccccc1	-102*	1.5µM*	6.5µM*	0.92µM*	8.2µM*
Cc1cc(O)c(C(c2ccc(F)cc2)N2CCN(c3ccccc3)CC2)c(=O)n1Cc1ccco1 (stereo unspecified)	.	-20%	.	-17%	.
CN(CC(=O)Nc1ccc(Cl)cc1)C(=O)c1sccc1-c1ccccc1	-13	?	-30%	21µM*	2%[9.24 µM]
CCOC(=O)c1[nH]c(CN2CCN(c3ccc(OC)cc3)CC2)c(C(=O)OCC)c1C	20	13µM*	?	-23%	-22%
Cc1ccc(Nc2nc(CSc3nnc(-c4ccccc4)n3C)cs2)cc1	?	?	-2%	21µM*	0%
COc1ccc(C(C)(C)C)cc1NC(=O)c1[nH]c(C)c(C(C)=O)c1C	-2	16µM*	-15%	-1%	?
CCN1CCN(c2ccc(NC(=O)c3ccc([N+](=O)[O-])o3)cc2Cl)CC1	-107*	0.52µM*	13µM*	0.58µM*	?
CCCCC(c1nc2ccccc2[nH]1)n1c(-c2ccccc2)nc2ccccc21 (stereo unspecified)	0	-12%	-1%	-15%	15%
C/C(Cn1nnc([N+](=O)[O-])n1)=N\NC(=O)c1ccccc1O	-4	18µM*	?	15µM*	?
SMILES	IL1B secr inh	DT40 TDP1 no CPT	HT1080 IDH1KD tx	TDP1 cell CPT	HT1080-NT tox
CN(C)CCCN(C(=O)c1ccc(C(=O)c2ccccc2)cc1)c1nc2cc3c(cc2s1)OCO3	-68*	23µM*	?	16µM*	?
Cc1nc2c(C(=O)NC(C)c3ccccc3)cnn2c(C)c1Cc1ccccc1 (stereo unspecified)	.	?	.	13µM*	.
Cc1ccccc1CSCC(=O)N1CCN(c2ccccc2)CC1	-8	?	6%	-13%	10%
COc1ccccc1Nc1nc(NCCC(C)C)nc(N)c1[N+](=O)[O-]	6	18µM*	6%	?	8%
COc1ccc(CCC(=O)NC2=NCCS2)cc1OC	0	-23%	-5%	-6%	-3%
Cc1cccnc1NC(=O)c1ccc(COc2ccccc2)o1	-11	1%	5%	2%	11%
CCOc1ccc(S(=O)(=O)N/N=C2/CC(c3ccccc3)Oc3ccccc32)cc1 (stereo unspecified)	0	16µM*	-23%	?	-5%
CN(C)/C=N/c1nc2c(ncn2C2CC(O)C(CO)O2)c(=O)[nH]1 (stereo unspecified)	.	-1%	.	-14%	.
O=C(NC(c1ccc(-c2ccccc2)cc1)c1cnccn1)C1CCN(Cc2cccs2)CC1 (stereo unspecified)	-11	?	?	?	?
CCc1nc2c(OCc3ccc(F)c(F)c3)cccn2c1N(C)C(=O)C1CC1	10	?	-2%	21µM*	10%
Cn1nc([N+](=O)[O-])nc1Sc1nnc(-c2ccccc2)o1	-96*	4.6µM*	?	5.2µM*	?
CCOC(=O)C1CCN(c2nc(N)c3c(N)nc(SCC(=O)O)cc3c2C#N)CC1	21	?	0%	?	-2%
COc1ccc([C@H]2/C=C\CN(C(=O)c3ccccc3)[C@@H](C)C(=O)N2Cc2ccc(F)cc2)cc1	0	23µM*	-18%	?	-7%
COc1ccc(S(=O)(=O)N(CC(=O)NCCSc2ccc(C)cc2)c2ccc(C)cc2)cc1	.	23µM*	.	18µM*	.
COc1ccc(CNCCC(c2ccc(OC(C)C)cc2)c2ccccc2OC)cc1OC (stereo unspecified)	.	10µM*	18µM*	8.2µM*	15µM*
FC(F)(F)Oc1ccc(Nc2nc(N3CCOCC3)nc(N3CCOCC3)n2)cc1	-5	16µM*	8%	18µM*	28%
COc1cccc(-c2cc3nc(-c4ccccc4)cc(=O)n3[nH]2)c1	88	2.6µM*	1.3µM*	2.6µM*	1.5µM*
Cc1onc(-c2ccccc2)c1C(=O)OCC(=O)N1CCN(c2ccccc2)CC1	-22	?	3%	-21%	4%
Cc1ccc(S(=O)(=O)N2CCOCC2)cc1-c1n[nH]c(=S)n1-c1ccccc1	-1	9%	4%	-23%	2%[9.24 µM]
C#Cc1ccc([C@@H]2C=C(C(=O)NCc3nc4ccccc4[nH]3)O[C@H](OCC)[C@H]2CCCO)cc1	-18	?	-9%	?	-8%
O=C(c1cccc(Cl)c1)N1CCN(Cc2c[nH]c3ccccc23)CC1	-5	?	1%	-27%	2%
CCOc1ccc(C(=O)/C=C/c2ccccc2C(F)(F)F)cc1	0	-9%	3%	-23%	14%
